PGC1a acetyl inh = inhibitors of PGC1a acetylation signal, primary screen, cell-based, U2OS, AlphaScreen, inhibitor mode | AlphaScreen anti-acetyl-lysine; with virally co-expressed GCN5 acetyltransferase | AID 651687, 2012 | inhibition, % at 15.6 µM | 0.17% of 350,000 active;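 active = every replicate shows inhibition of at least 40%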;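 note: 0% = neutral control wells and 100% = positive control wells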
RAD52 inh = RAD52 DNA annealing inhibitors, primary screen, biochemical, FRET, single point, set 2; DNA repair protein RAD52 homolog (Homo sapiens), P43351; recombinant RAD52 DNA annealing, FRET fluorescence; inhibition, % at 18.7 µM; 0.46% of 360,000 active;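 active = every replicate showing at least 50% inhibition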
Target sequence (P43351 whole entry, looked up): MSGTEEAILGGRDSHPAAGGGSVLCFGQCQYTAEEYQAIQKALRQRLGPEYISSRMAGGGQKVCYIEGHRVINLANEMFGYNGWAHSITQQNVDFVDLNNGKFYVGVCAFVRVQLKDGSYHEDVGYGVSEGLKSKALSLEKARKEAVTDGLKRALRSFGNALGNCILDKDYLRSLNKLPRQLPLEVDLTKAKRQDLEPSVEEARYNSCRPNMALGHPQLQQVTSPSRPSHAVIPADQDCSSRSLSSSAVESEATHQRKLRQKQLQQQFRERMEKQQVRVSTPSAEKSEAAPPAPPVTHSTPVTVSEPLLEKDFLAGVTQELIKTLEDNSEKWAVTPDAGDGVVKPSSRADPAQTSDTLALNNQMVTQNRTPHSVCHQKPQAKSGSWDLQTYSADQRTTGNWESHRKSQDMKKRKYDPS
ERAP1 HTS inh = human ERAP1 aminopeptidase inhibitors, primary screen, biochemical, single point, plate reader. 0.15% of 340,000 active. inhibition, % at 10.7 µM. recombinant ERAP1, Leu-AMC fluorescence, 60 min. AID 652197, 2013;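 active = mean replicate inhibition of at least 30%, or all replicates individually reaching that 30% level; inactive = mean below 30% and not every replicate reaching it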;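 note: 0% = neutral control wells and 100% = L-leucinethiol positive control wells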
INS-1E GSIS act = GLuc luminescence reporter in INS-1E cells, primary screen for activators of glucose-dependent secretion of insulin. AID 743287, 2014. INS-1E GLuc reporter insulin secretion, 2-3 h. 0.61% of 370,000 active. activation, % at 16.6 µM;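 active = lowest replicate activation of at least 40%, so every replicate reaches that level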;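 note: 0% = median of neutral control wells and 100% = median of IBMX positive control wells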
AF4-AF9 inh = inhibitors of AF4 peptide binding to AF9, primary screen, biochemical, AlphaScreen, biotin-AF4 peptide, FLAG-AF9, single point | inhibition, % at 10 µM | AID 651704, 2012 | 0.47% of 350,000 active | Protein AF-9 (Homo sapiens), P42568;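 active = every replicate reaching a set inhibition limit, whatever the replicate mean, cut at about 25% in these data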;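 note: 0% = plate neutral control median and 100% = total signal loss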
RAD54 branch = inhibitors of human RAD54 branch migration, primary screen, biochemical, fluorescence, single point; DNA repair and recombination protein RAD54-like (Homo sapiens), Q92698; RAD54 Holliday junction branch migration, FAM/BHQ fluorescence; inhibition, % at 10.4 µM; 0.14% of 360,000 active;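 active = mean normalized replicate activity at least 40 and at least half of replicates scoring 40 or more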;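 note: 0% = median of neutral control wells and 100% = median of positive control wells; inhibitors cause a drop in the FAM fluorescence signal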
* hit, by the source's call; . = no result given. An excerpt weighted towards active compounds, which were near 1.4% of everything screened.

SMILES	PGC1a acetyl inh	RAD52 inh	ERAP1 HTS inh	INS-1E GSIS act	AF4-AF9 inh	RAD54 branch
CC(C)[C@@H]1CC[C@@H](C)C[C@H]1OC[B-](F)(F)F	.	11	-5	69*	0	.
CCCN1C(=O)C(O)(C/C(C)=N/O)c2ccccc21 (stereo not drawn)	7	.	.	50*	.	-9
O=C(NCc1ccccc1)c1ccc(C(=O)N(C2CCCCC2)C2CCCCC2)cc1	-8	.	.	.	.	-9
CCCCCSc1nnc(C)c(=O)[nH]1	91*	-17	1	4	-36	.
CCCn1c2ccccc2c2nnc(SCCN3CCOCC3)nc21	-5	14	3	.	0	4
COc1ccc(-c2nc3ccccc3c(=O)n2CCCN2CCOCC2)cc1	1	3	-5	8	2	-16
COc1ccc([C@H]2CC(=O)C=C(/C=C/c3ccccc3)C2)cc1OC	-48	-15	-4	-9	29*	0
CN(C)CC/C=C1/c2cc(F)ccc2CSc2ccc(F)cc21	.	.	.	-26	.	.
Fc1ccccc1C1c2[nH]c3ccccc3c2CCN1Cc1cccn1-c1ncccn1 (stereo not drawn)	-1	-17	0	-4	27*	.
CCN=C1NC(c2ccc(C(F)(F)F)cc2)C(C(=O)OC)=C(C)N1Cc1cccc(C(F)(F)F)c1 (stereo not drawn)	.	-31	-1	41*	.	.
CC(C)NC(=O)NCC[C@@H]1CC[C@H](NC(=O)CN(C)C)[C@H](CO)O1	-10	9	1	4	3	-8
COc1cccc(NC(=O)Nc2ccc3c(c2)C(=O)N(C)C[C@H](OC)[C@@H](C)CN(C)[C@@H](C)CO3)c1	-6	79*	9	0	9	2
O=C(NCC[C@H]1CC[C@H](NS(=O)(=O)c2ccc(Cl)cc2)[C@H](CO)O1)Nc1ccc(F)cc1	.	16	4	-11	30*	.
Cc1ccc(-c2ccc([C@@H]3[C@@H]4CN(Cc5ccccc5F)C[C@H]3N4)cc2)cc1	29	.	.	83*	.	.
CCCNC(=O)N1C[C@H](O)COC[C@H]2O[C@@H](CC(=O)N3CCN(C)CC3)CC[C@@H]21	0	2	-2	4	-3	0
Cn1c(COc2ccccc2O)[n+](C)c2ccccc21	-1	1	-2	8	-2	3
COc1ccc2c3c([nH]c2c1)[C@H](CO)N(C(=O)CC1CC1)CC31CCN(Cc2cccnc2)CC1	2	2	-2	25	2	.
CCCCCCn1c(SCCCC)nc2c1c(=O)[nH]c(=O)n2C	-8	.	.	.	.	-7
CCNC(=O)C[C@@H]1CC[C@@H]2[C@H](COC[C@@H](O)CN2Cc2ccc(Cl)c(Cl)c2)O1	5	13	1	2	-2	-2
O=C(NNC(=O)c1cc2cc3ccccc3nc2s1)c1cccc(C(F)(F)F)c1	2	.	.	75*	.	5
O=C(c1coc2ccc(O)c(CN3CCOCC3)c12)C1CC1	-3	.	.	.	.	0
COc1cccc(-n2c(=O)n(Cc3ccccc3)c(=O)c3[nH]cnc32)c1C	-1	-17	.	76*	-1	-3
CCNC(=O)[C@H]1[C@H](CO)[C@H]2Cn3c(ccc(-c4ccccc4)c3=O)[C@@H]1N2CCC(F)(F)F	.	1	.	22	.	-13
CC(C)(C)S(=O)N1Cc2cc(C(=O)Nc3ccc(-c4ccccc4)cc3)nc(-c3cccc(-c4cccc(F)c4)c3)c2[C@@H]1CCO (stereo partly drawn)	-3	-41	2	190*	-2	.
C[C@]12CC[C@H](O)CC1=CCC1C2CC[C@@]2(C)C1CC[C@@H]2NC(=O)[C@@H](N)CO (stereo partly drawn)	.	-1	1	19	-6	.
